A selection: hits, their analogues and other compounds. The true share with any hit is near 19%.
HepG2 tox – qHTS for Inhibitors of TGF-b: Cytotox Counterscreen; HepG2 CAGA-GFP viability, ATP luminescence, 18 h; Potency, µM (top dose mostly 46.1 µM), without a hit: at the highest dose activity change, negative = cytotoxicity, usual class: cytotoxic; 0.76% of 410,000 active; AID 588856, 2011; further: potency means the concentration at half of the fitted maximal effect
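HepG2 CAGA-GFP cells (1000/well, DMEM with 1% FBS) received compound, then TGF-beta at 500 pg/mL final, and were incubated 18 hours at 37 degrees C. Viability was read by CellTiter-Glo luminescence. Media-only wells were set as complete cell-killing and DMSO as no toxicity.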
TDP1 block – qHTS Assay for Inhibitors of Tyrosyl-DNA Phosphodiesterase (TDP1); 0.28% of 350,000 active; recombinant TDP1, AlphaScreen DNA substrate cleavage; Tyrosyl-DNA phosphodiesterase 1 (Homo sapiens), Q9NUW8; Potency, µM (series often up to 130 µM), for inactives: top-dose activity change, negative = inhibition, hits mostly inhibitors; further: potency means the concentration at half of the fitted maximal effect; on the % scale 0 is the no-effect control and ±100 the full control effect; nearly all actives have a fitted effect of over 40% in size
Target sequence (Q9NUW8 whole entry, looked up): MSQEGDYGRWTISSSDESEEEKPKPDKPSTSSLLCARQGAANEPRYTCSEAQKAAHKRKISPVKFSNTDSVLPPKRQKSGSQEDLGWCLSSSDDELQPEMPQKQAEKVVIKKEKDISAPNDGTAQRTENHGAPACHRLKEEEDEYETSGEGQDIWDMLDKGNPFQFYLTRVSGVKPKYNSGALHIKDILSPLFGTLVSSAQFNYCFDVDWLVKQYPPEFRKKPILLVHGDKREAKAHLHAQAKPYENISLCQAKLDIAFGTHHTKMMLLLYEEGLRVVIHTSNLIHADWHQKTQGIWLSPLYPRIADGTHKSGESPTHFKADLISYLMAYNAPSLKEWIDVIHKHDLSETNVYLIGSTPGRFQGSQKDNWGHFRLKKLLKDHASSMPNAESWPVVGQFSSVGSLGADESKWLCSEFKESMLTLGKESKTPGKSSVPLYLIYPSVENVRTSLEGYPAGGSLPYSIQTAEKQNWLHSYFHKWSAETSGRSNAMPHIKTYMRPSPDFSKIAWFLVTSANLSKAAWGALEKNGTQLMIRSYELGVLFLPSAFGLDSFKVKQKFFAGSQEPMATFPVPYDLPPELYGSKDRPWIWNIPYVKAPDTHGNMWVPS
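Recombinant human Tdp1 (E. coli-expressed, 1 nM final) preincubated with compounds 15 min at room temperature, then 5'-biotin/3'-phosphotyrosine-FITC DNA substrate (15 nM final) added for 5 min. AlphaScreen beads (10 ug/ml final) added 10 min; cleavage lowers signal.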
TDP1 cell noCPT – qHTS for Inhibitors of human tyrosyl-DNA phosphodiesterase 1 (TDP1): qHTS in cells in absence of CPT | Potency, µM (titrated, usually from 46.2 µM), inactives show at the highest dose activity change, negative = growth inhibition, hits mostly inhibitors | 15% of 420,000 active | DT40 Tdp1-/- hTDP1 cells, no CPT, ATP luminescence, 48 h | AID 686978, 2013; further: potency means the concentration at half of the fitted maximal effect; on the % scale 0 is the no-effect control and ±100 the full control effect; nearly all actives have a fitted effect of over 55% in size
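No-CPT arm: Tdp1-/-;hTDP1 DT40 cells (400/well) plus compounds, incubated ≥48 hr at 37 °C. Readout CellTiter-Glo luminescence.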
TGFb inhibitor – qHTS for Inhibitors of TGF-b; HepG2 CAGA-GFP TGF-b/SMAD3 reporter, GFP fluorescence, 18 h; TGF-beta stimulated, 500 pg/mL final; Potency, µM (titrated, usually from 46.1 µM), for the others: at the highest dose activity, negative = inhibition, hits mostly inhibitors; 1.2% of 410,000 active; AID 588855, 2011; further: potency means the concentration at half of the fitted maximal effect; on the % scale 0 is the no-effect control and ±100 the full control effect; nearly all actives have a fitted effect of over 65% in size
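Cell-based qHTS in HEPG2 carrying a CAGA-GFP Smad reporter; compounds added before 500 pg/mL final TGF-beta, 18 h incubation at 37 degrees C, GFP fluorescence quantified per cell by imaging cytometry.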
DT40 TDP1 CPT – qHTS for Inhibitors of human tyrosyl-DNA phosphodiesterase 1 (TDP1): qHTS in cells in presence of CPT. chicken DT40 Tdp1-/-;hTDP1 cells + 20 nM CPT, ATP luminescence, 48 h. Potency, µM (doses to about 46.2 µM), for inactives: at the top dose activity change, negative = growth inhibition, hits mostly inhibitors. 12% of 420,000 active. AID 686979, 2013; further: potency means the concentration at half of the fitted maximal effect; on the % scale 0 is the no-effect control and ±100 the full control effect; nearly all actives have a fitted effect of over 55% in size
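Cell growth measured by CellTiter-Glo luminescence after a minimum 48 h, 37 C compound exposure with 20 nM CPT in Tdp1-knockout DT40 cells stably expressing hTDP1, seeded 400/well; qHTS titration format.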
IL-1B inflam inh – qHTS for Inhibitors of Inflammasome Signaling: IL-1-beta AlphaLISA Primary Screen | THP-1 LPS/ATP IL-1B secretion, AlphaLISA, 16 h; active compounds read low | activity change, % at 57.5 µM | 4.7% of 360,000 active; in the data active means activity change below about -50%; inconclusive means mostly about -30% to -49%; further: on the % scale 0 is the no-effect control and ±100 the full control effect
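THP-1 cells pretreated 1 hr with compounds (up to 57.5 uM final), then stimulated with LPS (250 ng/mL final) plus ATP (1.25 mM final); secreted IL-1B measured by AlphaLISA after 16 hr, decreased signal indicating inhibition.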
Numbers without * were called inactive; ? = inconclusive; · = no result given; [ ] = another dose, or the depositor's remark. Unless noted, the call rests on the fitted dose curve; in most records, active means well fitted curve in the direction sought with a large enough effect; inconclusive means small, poorly fitted or top-dose-only effect, or another doubt; inactive means no such curve, though single readings can be large; an effect the other way counts as inactive or inconclusive.

SMILES	HepG2 tox	TDP1 block	TDP1 cell noCPT	TGFb inhibitor	DT40 TDP1 CPT	IL-1B inflam inh
COc1ccc(OC)c(/C=N/Nc2cc(C)nc(N3CCOCC3)n2)c1	-2.6%	·	16.4µM*	-0.3%	?	10.8
COC(=O)[C@]12CCCCC=C1N(Cc1cccc3ccccc13)C(=O)[C@H](CC(=O)N1CCCC1)C2	·	·	20.6µM*	·	?	-18.7
CC(NC(=O)c1ccco1)c1nnc2n1CCN(Cc1ccc(N(C)C)cc1)CC2 (configuration not stated)	·	·	-14.3%	·	-3.5%	·
O=C1OC(N2C(=O)CC[C@H]2C(=O)Nc2ccc(Br)cc2F)c2ccccc21 (some centres not stated)	-5.2%	·	2.1%	34.8%	0.4%	17.0
Cn1c(N2CCN(c3ccccn3)CC2)nc2c1c(=O)n(Cc1ccccc1Cl)c(=O)n2C	-9.7%	·	?	?	?	13.2
Cc1cc(-c2ccc(C)c(S(=O)(=O)N(C)c3ccc(C)c(C)c3)c2)on1	-27.2%	-5.3%	?	-23.2%	?	·
CC(C)c1ccc(NC(=O)c2cc3c(=O)oc4ccccc4c3s2)cc1	0.1%	0.0%	-15.0%	1.7%	-1.1%	·
CCN(CCCNC(=O)c1ccc(Sc2ccc(Cl)cc2)c(NC(C)=O)c1)c1ccccc1	-1.1%	13.0%	23.1µM*	?	?	·
Cc1ccc2c(c1)C(c1ccccc1)N(C(=O)Cc1ccc(F)cc1)CC(=O)N2 (configuration not stated)	-4.7%	8.8%	?	?	?	·
CCC(C)NC(=O)c1cnn(-c2ccc(Cl)cc2)c1C1CCN(C(=O)OC(C)(C)C)CC1 (configuration not stated)	-11.2%	0.0%	?	-28.3%	?	·
CNc1ccc(Br)cc(C(=O)/C=C/c2cccc(OC)c2)c1=O	-56.9%	3.3%	7.31µM*	?	13µM*	-100.9*
CCOC(=O)C1=C(CN2CCN(c3ccccc3OC)CC2)NC(=O)NC1c1ccccc1 (configuration not stated)	-28.9%	8.1%	?	-33.7%	?	·
C[C@]12C(=O)N(c3ccc(Cl)cc3)C(=O)N1[C@@H]1c3ccccc3OC[C@@H]1[C@H]2c1ccccc1	-16.5%	·	23.1µM*	-1.9%	?	-1.8
Cc1ccc(NC(=O)CN2CCN(Cc3ccccc3)CC2)cc1Cl	6.1%	·	29.1µM*	-4.7%	-24.4%	0.7
Cc1cnc(C(=O)Nc2ccc(-n3cnnn3)cc2)cn1	-11.5%	2.3%	?	-0.8%	18.4µM*	8.7
COCn1c(-c2ccc(OC)cc2)nc2ccccc21	-48.1%	-2.2%	-27.3%	-15.2%	-11.0%	-20.3
CC(C)c1ccc2oc(=O)cc(CN3CCOCC3)c2c1	-12.4%	4.3%	-8.4%	10.2%	-7.5%	-11.0
O=[N+]([O-])c1ccc(C(O)CN2CCN(Cc3ccccc3)CC2)cc1 (configuration not stated)	-5.6%	·	7.1%	0.0%	6.8%	14.4
OCc1ccccc1-c1nc(NCc2ccccc2)nc2ccsc12	-11.7%	·	-25.2%	-12.1%	?	0.0
CC(=O)c1ccc(C(=O)N(Cc2cccnc2)c2nc3c(Cl)cccc3s2)cc1	-20.9%	7.8%	?	?	25.9µM*	·
Clc1cc(Cl)c(OCC#CI)cc1Cl	·	·	1.88µM*	·	1.68µM*	·
COc1ccc(-c2ccc3c(c2)S(=O)(=O)c2cccc(C(=O)N4CCN(c5ccccn5)CC4)c2C3=O)cc1OC	2.6%	·	14.6µM*	20.0%	18.4µM*	9.6
Nc1cc(=O)nc(SCC(=O)Nc2ccc(F)cc2)n1-c1ccc(Cl)cc1	-17.6%	4.5%	-26.8%	-0.3%	-2.8%	·
C[C@H]1CN([C@@H](C)CO)C(=O)CCCn2nncc2CO[C@H]1CN(C)S(=O)(=O)c1ccc2ccccc2c1	-24.4%	·	23.1µM*	-9.4%	?	-11.1
